Among all 330,000 compounds or so, about 5,800 (1.8%) were called active.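 How the source made its calls: active means inhibition above about 50% at the single tested dose (limit read from the data); inactive means the rest.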 This excerpt belongs to a sample that is enriched for actives.
The molecules below were run against Sentrin-specific protease 6 (Homo sapiens) (UniProt Q9GZR1) (assay: SENP6 protease inhibitors, primary screen, biochemical, luminescence, uHTS (AID 2599;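 further: plate controls were DMSO wells with enzyme for no effect and DMSO wells lacking enzyme for full effect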)). Settings: Recombinant SENP6 catalytic domain, aminoluciferin luminescence; at 10 µM; hits give high values.
Chain of Sentrin-specific protease 6 (Homo sapiens) (Q9GZR1 628-1112 limits assumed): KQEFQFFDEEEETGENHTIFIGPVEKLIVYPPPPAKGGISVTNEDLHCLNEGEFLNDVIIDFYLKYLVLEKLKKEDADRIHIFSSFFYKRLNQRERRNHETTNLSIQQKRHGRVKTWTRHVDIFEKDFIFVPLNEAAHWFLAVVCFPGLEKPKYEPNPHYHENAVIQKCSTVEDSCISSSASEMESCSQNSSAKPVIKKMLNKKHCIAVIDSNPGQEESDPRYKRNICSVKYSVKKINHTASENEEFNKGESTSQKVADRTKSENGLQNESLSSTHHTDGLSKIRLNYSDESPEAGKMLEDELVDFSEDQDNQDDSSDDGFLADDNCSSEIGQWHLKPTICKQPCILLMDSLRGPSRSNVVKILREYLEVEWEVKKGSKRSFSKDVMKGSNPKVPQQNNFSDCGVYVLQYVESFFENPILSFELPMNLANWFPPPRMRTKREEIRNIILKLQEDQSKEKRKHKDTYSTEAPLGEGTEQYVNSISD
CN1C/C(=C/c2cccs2)C(=O)/C(=C\c2cccs2)C1 was tested, and the inhibition was 8.32% (inactive). In the case of CCOc1cc(CNCc2ccccn2)ccc1OCC(=O)NC(C)(C)C, the inhibition is reported as 4.74% (inactive). Cc1c(Cl)c([N+](=O)[O-])nn1CC(=O)NCCCN1CCOCC1 was tested, and the inhibition was -13.8% (inactive). With O=C(OCC(=O)N1CCCC1)c1ccco1 the inhibition was -23.3% (inactive). In the case of Cc1ccc(NC(=O)c2ccccn2)cc1S(=O)(=O)N1CCOCC1, the inhibition is reported as -7.58% (inactive). With N/C(=N\OC(=O)CC1CCCCC1)c1ccccc1 the inhibition was 40.3% (inactive). With Cc1ccc(OC(=O)c2cc3ccccc3o2)cc1 the inhibition was 72.6% (active). In the case of Cc1oc2c(c1C(=O)N1CCOCC1)C(=O)c1ccccc1C2=O, the inhibition is reported as 68.9% (active). In the case of CC(C)CNC(=O)c1cc(-c2ccc(Br)cc2)on1, the inhibition is reported as -1.36% (inactive). For CC[N+](C)(CC)CCC[n+]1c(-c2ccccc2)c2cc(N)ccc2c2ccc(N)cc21, the inhibition was 89.2% (active). CCOc1ccc(-c2nnc(-c3ccco3)o2)cc1 was tested, and the inhibition was 85% (active). CN(C)CCCNC(=O)c1cc(C(=O)Cc2ccc(Cl)cc2)c[nH]1 was tested, and the inhibition was -9.62% (inactive). In the case of COc1cccc(C(=O)CC(=O)C(=O)Nc2ccc([N+](=O)[O-])cc2C)c1, the inhibition is reported as 3.79% (inactive). With O=C(CCc1n[nH]c(=O)[nH]c1=O)N/N=C/c1ccc(Br)o1 the inhibition was -16.6% (inactive). For NC1=NN(c2cccc(C(=O)O)c2)C(=O)C1, the inhibition was 3.51% (inactive). COc1ccc(NC(=O)C2COc3ccccc3O2)cc1 (stereo not drawn) was tested, and the inhibition was 2.57% (inactive). In the case of CCCCN(C(=O)COc1ccc(NC(C)=O)cc1)C1CCS(=O)(=O)C1 (stereo not drawn), the inhibition is reported as -10.3% (inactive). In the case of COc1cc(SC)ccc1C(=O)Nc1nc(C)cs1, the inhibition is reported as 97.3% (active). CC(OC(=O)c1ccc2ccccc2n1)C(=O)c1ccccc1 (stereo not drawn) was tested, and the inhibition was 65.8% (active). For Cn1cc(CN2CCCC(CO)C2)c(-c2ccc(Oc3ccccc3)cc2)n1 (stereo not drawn), the inhibition was -24.4% (inactive). Cc1ccc(/C=N/NC(=S)Nc2cccc(S(=O)(=O)N(C)C)c2)o1 was tested, and the inhibition was -0.431% (inactive). C=CCOc1ccc(Cl)cc1CNCCCN1CCOCC1 was tested, and the inhibition was 7.54% (inactive). COc1ccc(N2C(=O)C(O)C2c2ccc(C)cc2)cc1 (stereo not drawn) was tested, and the inhibition was -8.14% (inactive). In the case of O=C1CSc2ccc(C(=O)NCc3ccccn3)cc2N1, the inhibition is reported as 0.274% (inactive). In the case of O=[N+]([O-])c1ccc2c(c1)Nc1nc3ccccc3nc1N2, the inhibition is reported as -19% (inactive). In the case of Nc1ncc(-c2cc3ccccc3oc2=O)s1, the inhibition is reported as 92.4% (active). With Cc1cccc(C)c1NC(=O)CNC(=O)c1ccc2c(c1)OCCO2 the inhibition was -7.93% (inactive). In the case of Cc1cccc(-n2c(C)cc(/C=N\NC(=O)c3cccs3)c2C)c1, the inhibition is reported as -11.3% (inactive).
